# Bioassay records from PubChem.
# KLK7 zymogen act: proKLK7 zymogen activators, primary screen, biochemical, fluorescence intensity | Kallikrein-7 (Homo sapiens), P49862 | purified proKLK7, EDANS-DABCYL substrate fluorescence; 100% is mature enzyme control, 0% vehicle | activation, % at 7 µM | 0.9% of 370,000 active | AID 652039, 2013;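 active means activation above the mean of all tested compounds plus 3 SD, computed per campaign excluding outliers beyond control limits, cut at about 13% in these data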
# ADAM10 inh: human ADAM10 inhibitors, primary screen, biochemical, QFRET, HTS. 0.62% of 370,000 active. recombinant ADAM10, EDANS/DABCYL FRET peptide cleavage, 3 h. Disintegrin and metalloproteinase domain-containing protein 10 (Homo sapiens), O14672. AID 720582, 2013. inhibition, % at 7 µM;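 active means inhibition above a per-campaign cutoff equal to the mean of compounds falling between control-based bounds plus 3 SD, cut at about 20% in these data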;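 further: 0% = DMSO wells while the 100% control is not disclosed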
# Target sequence (O14672 214-748 limits assumed): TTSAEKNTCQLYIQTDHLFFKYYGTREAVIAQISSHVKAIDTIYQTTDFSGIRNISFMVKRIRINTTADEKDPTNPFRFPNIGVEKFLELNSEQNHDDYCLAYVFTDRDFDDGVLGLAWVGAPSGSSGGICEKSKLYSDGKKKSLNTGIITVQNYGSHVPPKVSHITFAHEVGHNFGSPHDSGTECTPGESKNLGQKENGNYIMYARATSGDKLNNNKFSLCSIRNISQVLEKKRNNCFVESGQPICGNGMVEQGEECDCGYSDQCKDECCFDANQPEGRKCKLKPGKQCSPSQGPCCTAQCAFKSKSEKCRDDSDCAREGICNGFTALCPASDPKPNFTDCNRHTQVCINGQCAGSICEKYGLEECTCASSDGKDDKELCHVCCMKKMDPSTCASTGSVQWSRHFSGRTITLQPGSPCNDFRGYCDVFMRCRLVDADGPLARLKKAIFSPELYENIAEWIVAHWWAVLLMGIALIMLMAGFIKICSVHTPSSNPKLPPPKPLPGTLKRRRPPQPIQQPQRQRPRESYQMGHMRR
# PLC-gamma1 inh: PLC-gamma1 enzyme inhibitors, primary screen, biochemical, fluorescence, purified enzyme; 0.84% of 370,000 active; fluorogenic substrate; inhibition, % at 12.2 µM; in the data active means inhibition above about 9.5%
# ADAM17 inh: ADAM17 inhibitors, primary screen, biochemical, QFRET; Disintegrin and metalloproteinase domain-containing protein 17 (Homo sapiens), P78536; recombinant ADAM17, EDANS/DABCYL FRET peptide cleavage; inhibition, % at 6.95 µM; 0.83% of 370,000 active;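 active means inhibition above the mean of compounds lying between control limits plus 3 SD, set per campaign, cut at about 8.5% in these data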;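 further: 0% = DMSO-only wells as the low control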
# sPLA2-III inh: human group III sPLA2 inhibitors, primary screen, biochemical, QFRET, BODIPY PC-A2 liposome substrate | Group 3 secretory phospholipase A2 (Homo sapiens), Q9NZ20 | inhibition, % at 12.2 µM | 0.56% of 370,000 active | QFRET BODIPY PC-A2 liposome hydrolysis, fluorescence;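 active means inhibition above mean plus 3 SD of compounds lying within the high and low control bounds, cut at about 19% in these data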;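 further: 0% = median of test compound wells and 100% = no enzyme DMSO wells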
# PLC-beta3 inh: human PLC-beta3 inhibitors, primary screen, biochemical, fluorescence; Purified PLC-beta3, fluorogenic substrate; inhibition, % at 12.2 µM; 0.18% of 370,000 active; AID 720704, 2013; in the data active means inhibition above about 11%;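 further: 0% = median of compound wells on plate and 100% = full blocker control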
# ADAM10 confirm: human ADAM10 inhibitors, confirmation, biochemical, QFRET, triplicate; shares compounds with ADAM10 inh; ADAM10 QFRET peptide cleavage, EDANS fluorescence; inhibition, % at 6.95 µM; 1% of 2,100 active; AID 743208, 2013;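 active means inhibition above about 20% chosen separately for each screening run, limit read from the data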;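 further: 0% = DMSO wells and 100% = marimastat wells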
# ADAM17 counter: ADAM17 inhibitors, counter-screen for ADAM10 exosite inhibitor project, biochemical, QFRET, high throughput | shares compounds with ADAM10 inh | ADAM17 QFRET peptide cleavage, EDANS fluorescence | inhibition, % at 6.95 µM | 0.5% of 2,100 active;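 active means mean triplicate inhibition above the solvent-only control wells' mean plus 3 SD, cut at about 12% in these data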;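 further: 0% = DMSO wells and 100% = marimastat wells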
# ADAM10 counter: ADAM10 inhibitors, counter-screen for ADAM17 exosite inhibitor project, biochemical, FRET, human ADAM10. shares compounds with ADAM17 inh. recombinant ADAM10, EDANS/DABCYL FRET peptide cleavage, 3 h. inhibition, % at 6.95 µM. 47% of 2,900 active;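 active means mean inhibition over the triplicate runs exceeds the activity threshold set in the earlier primary screen, cut at about 20% in these data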;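 further: 0% = DMSO wells and 100% = marimastat wells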
# ADAM17 confirm: ADAM17 inhibitors, hit retest, confirmation, biochemical, QFRET peptide cleavage; 65% of 2,900 active; inhibition, % at 6.95 µM; shares compounds with ADAM17 inh; recombinant ADAM17, EDANS/DABCYL QFRET peptide cleavage;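 active means mean inhibition across replicates above the hit cutoff set in the primary screen, cut at about 8.5% in these data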;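 further: 0% = DMSO wells and 100% = marimastat wells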
# Starred values were filed as active, the others as inactive; . = no result given. This is a sample that favours compounds with a hit; in the whole collection about 3.4% have one here.
SMILES,KLK7 zymogen act,ADAM10 inh,PLC-gamma1 inh,ADAM17 inh,sPLA2-III inh,PLC-beta3 inh,ADAM10 confirm,ADAM17 counter,ADAM10 counter,ADAM17 confirm
COC(=O)C1=C(c2ccc(F)cc2OCc2ccccc2)C[C@@H]2CC[C@H]1N2C(=O)NC1CC1,0,-1,-5,-1,-2,-4,.,.,.,.
COc1ccc(-n2nnnc2C(c2ccccc2OC(F)(F)F)N2CCC3(CC2)C(=O)NCN3c2ccccc2)cc1 (configuration not stated),-1,25*,2,9.4*,-26,-2,7,2,31*,15*
O=C1CN=C(c2ccc[nH]2)c2cc(Cl)ccc2N1,0,2,-4,-3,3,-10,.,.,.,.
Oc1c(Cl)c(Cl)c(Cl)c(Cl)c1Cl,0,12,-3,0,-17,0,.,.,.,.
COC(=O)C1=C(c2ccccc2OCc2ccccc2)C[C@@H]2CC[C@H]1N2C(=O)NCc1ccc([N+](=O)[O-])cc1,0,15,6,8,-18,3,.,.,.,.
CCOC(=O)[C@@H]1[C@H]2COc3ccc(Br)cc3[C@@H]2N2C(=O)N(c3cccc(C)c3)C(=O)[C@]12C,0,20*,0,4,0,3,4,1,.,.
Cc1sc2ncn(CC(=O)N3CCC4(CC3)OCCO4)c(=O)c2c1C,0,3,-1,-9,3,3,.,.,.,.
CCN1CCN(Cc2ccc(OC(F)(F)F)cc2)CC1,1,1,1,1,-1,-4,.,.,.,.
COc1ccc(-n2nnnc2C(c2ccccc2OC(F)(F)F)N2CCC(n3c(=O)[nH]c4ccccc43)CC2)cc1 (configuration not stated),0,30*,4,10*,-22,0,7,2,34*,20*
Cc1ccc(NP(=O)(Oc2ccccc2F)Oc2ccccc2F)cc1C,1,26*,3,9.6*,-31,5,8,2,23*,12*
CCOc1cc(CNCCc2c[nH]c3ccccc23)cc(Cl)c1OCC,1,27*,12*,14*,-9,12*,0,0,3,1
O=c1nc(/C=C/c2ccc(Cl)cc2Cl)cc(C(F)(F)F)[nH]1,0,-30,-3,-10,-21,-10,.,.,.,.
